From PubChem
RECQ1 inh-1: RECQ1 (human) helicase inhibition | P46063 | RECQ1 DNA unwinding, red fluorescence kinetic read | Potency, µM (top dose mostly 57.3 µM), inactives show at the highest dose activity, negative = inhibition, usual class: inhibitors | actives 0.54% (n = 240,000);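 further: potency means the concentration at half of the fitted maximal effect; plate controls were vehicle for no effect and no enzyme for full effect; nearly all actives have a fitted effect of over 30% in size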
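50 nM RECQ1T1 preincubated 15 min with compound in Tris pH 8.0 buffer with MgCl2, DTT, Tween-20 and 2.5 ug/ml poly(dI-dC); started with 200 nM TAMRA/BHQ-2 forked duplex and 2 mM ATP. Unwinding read as fluorescence (525/598 nm), two reads 2 h apart.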
APE1 inh: APE1 (human) endonuclease inhibition | Potency, µM (series often up to 65.8 µM), without a hit: at the top dose activity change, negative = inhibition, actives largely listed as inhibitors | P27695 | AID 2517 | recombinant APE1, TAMRA/BHQ-2 abasic DNA cleavage fluorescence | actives 0.35% (n = 350,000);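 further: potency means the concentration at half of the fitted maximal effect; plate controls were vehicle for no effect and reference inhibitor for full effect; nearly all actives have a fitted effect of over 55% in size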
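Substrate: short duplex with […] THF abasic site, 5'-TAMRA and 3'-BHQ-2, 50 nM final. APE1 at 0.75 nM, preincubated 15 min RT with compound. Fluorescence increase from first to third read measured activity.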
PI5P4Ka inh: blocks human PI5P4K alpha kinase activity | P48426 | PI5P4Kalpha enzyme, ADP-Glo luminescence, 60 min; stronger effect = lower value | max response, % | actives 1.2% (n = 330,000); active means max response of -50% or lower; inconclusive means between -30% and -50%; inactive means -30% or higher; further: value at the top dose of about 77 µM; on the % scale 0 is the no-effect control and ±100 the full control effect
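Single end-point luminescence (ADP-Glo) quantified ADP from PI5P4Kalpha turnover; ATP 5 microM final, 1 h at RT, 0.1% CHAPS and 0.28 mM EGTA in HEPES pH 7.4.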
WRN helicase inh-1: inhibitors of human WRN helicase. WRN helicase unwinding, fluorescent forked duplex, kinetic. Potency, µM (series often up to 114 µM), for inactives: at the highest dose activity change, negative = inhibition, hits mostly inhibitors. AID 651768. actives 0.46% (n = 360,000); further: potency means the concentration at half of the fitted maximal effect; on the % scale 0 is the no-effect control and ±100 the full control effect; nearly all actives have a fitted effect of over 55% in size
Target sequence (Q14191 whole entry, looked up): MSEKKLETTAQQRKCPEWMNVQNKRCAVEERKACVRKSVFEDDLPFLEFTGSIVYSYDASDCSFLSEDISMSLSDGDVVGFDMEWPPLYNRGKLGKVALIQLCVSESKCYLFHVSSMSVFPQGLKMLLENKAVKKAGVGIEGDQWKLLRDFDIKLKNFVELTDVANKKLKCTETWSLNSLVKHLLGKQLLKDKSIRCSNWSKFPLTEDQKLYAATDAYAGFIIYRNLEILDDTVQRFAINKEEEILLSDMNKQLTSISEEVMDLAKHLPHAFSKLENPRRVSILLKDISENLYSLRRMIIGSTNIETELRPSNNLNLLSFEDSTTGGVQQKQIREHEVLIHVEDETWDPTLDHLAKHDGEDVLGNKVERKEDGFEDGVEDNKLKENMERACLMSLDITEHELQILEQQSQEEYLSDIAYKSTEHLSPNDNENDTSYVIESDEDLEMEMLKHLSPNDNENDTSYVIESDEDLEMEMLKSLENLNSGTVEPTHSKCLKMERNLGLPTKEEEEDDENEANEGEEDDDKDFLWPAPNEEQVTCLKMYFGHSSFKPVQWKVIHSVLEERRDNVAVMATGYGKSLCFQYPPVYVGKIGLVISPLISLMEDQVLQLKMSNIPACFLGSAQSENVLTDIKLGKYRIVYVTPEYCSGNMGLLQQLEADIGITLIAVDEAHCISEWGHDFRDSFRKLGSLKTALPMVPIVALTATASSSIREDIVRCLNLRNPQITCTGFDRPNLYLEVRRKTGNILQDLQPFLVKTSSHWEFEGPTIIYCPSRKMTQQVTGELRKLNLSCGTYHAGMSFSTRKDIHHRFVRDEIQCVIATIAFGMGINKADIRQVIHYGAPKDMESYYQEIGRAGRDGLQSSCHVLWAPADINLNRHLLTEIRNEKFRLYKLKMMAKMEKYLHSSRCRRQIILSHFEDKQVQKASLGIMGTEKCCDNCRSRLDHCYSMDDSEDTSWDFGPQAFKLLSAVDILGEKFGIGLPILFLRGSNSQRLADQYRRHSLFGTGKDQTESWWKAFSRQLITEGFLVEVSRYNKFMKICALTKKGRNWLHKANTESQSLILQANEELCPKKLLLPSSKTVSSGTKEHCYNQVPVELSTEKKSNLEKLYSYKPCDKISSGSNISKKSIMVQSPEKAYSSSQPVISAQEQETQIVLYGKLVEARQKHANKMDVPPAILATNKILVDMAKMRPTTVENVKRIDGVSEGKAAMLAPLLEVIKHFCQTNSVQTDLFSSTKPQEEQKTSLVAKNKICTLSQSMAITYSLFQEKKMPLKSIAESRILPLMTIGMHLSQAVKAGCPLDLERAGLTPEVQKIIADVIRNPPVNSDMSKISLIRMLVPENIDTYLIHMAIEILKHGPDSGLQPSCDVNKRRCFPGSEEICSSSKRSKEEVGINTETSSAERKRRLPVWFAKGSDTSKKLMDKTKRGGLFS
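Screening of the MLSMR collection measured strand separation of a quenched forked DNA duplex (100 nM) by 20 nM WRN with 2 mM ATP, all final. Compounds were preincubated with enzyme 15 min at room temperature.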
BLM helicase inh-1: inhibitors of human Bloom syndrome helicase BLM; P54132; recombinant BLM DNA unwinding, fluorescence dequenching; Potency, µM (highest dose often 56.1 µM), inactives show top-dose activity change, negative = inhibition, hits mostly inhibitors; actives 0.2% (n = 350,000); AID 2528;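 further: potency means the concentration at half of the fitted maximal effect; plate controls were vehicle for no effect and no enzyme for full effect; nearly all actives have a fitted effect of over 35% in size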
FEN1 inh-1: human FEN1 inhibition. AID 588795. P39748. Potency, µM (titrated, usually from 114 µM), for inactives: top-dose activity change, negative = inhibition, actives largely listed as inhibitors. Recombinant FEN1 flap cleavage, fluorescence, 15 min. actives 0.35% (n = 390,000); further: potency means the concentration at half of the fitted maximal effect; on the % scale 0 is the no-effect control and ±100 the full control effect; nearly all actives have a fitted effect of over 65% in size
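Enzyme 10 nM, 15 min RT preincubation with compound; start with substrate 50 nM final; reads at 0 and 15 min; qHTS titration, four-parameter Hill fit.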
RECQ1 inh conf: confirmation of human RECQ1 helicase inhibitors; shares compounds with RECQ1 inh-1; RECQ1 helicase DNA unwinding, fluorescence; Potency, µM (top dose mostly 229 µM), for inactives: at the highest dose activity change, negative = inhibition, hits mostly inhibitors; actives 28% (n = 610); AID 2708; further: potency means the concentration at half of the fitted maximal effect; on the % scale 0 is the no-effect control and ±100 the full control effect; nearly all actives have a fitted effect of over 45% in size
ADP FP counter: displaces ADP in a fluorescence polarization counter-screen for RECQ1 hits; shares compounds with RECQ1 inh-1; ADP fluorescence polarization displacement counterscreen; Potency, µM (top dose mostly 228 µM), for inactives: at the highest dose activity change, negative = inhibition, actives largely listed as inhibitors; actives 27% (n = 530); further: potency means the concentration at half of the fitted maximal effect; on the % scale 0 is the no-effect control and ±100 the full control effect; nearly all actives have a fitted effect of over 45% in size
RECQ1 inh-2: confirmation of human RECQ1 helicase inhibitors; shares compounds with RECQ1 inh-1; recombinant RECQ1 DNA unwinding, red fluorescence; Potency, µM (doses to about 119 µM), inactives show at the top dose activity, negative = inhibition, hits mostly inhibitors; actives 15% (n = 1,100); AID 504841; further: potency means the concentration at half of the fitted maximal effect; on the % scale 0 is the no-effect control and ±100 the full control effect; nearly all actives have a fitted effect of over 50% in size
FEN1 inh-2: confirmation of human FEN1 inhibitors; shares compounds with FEN1 inh-1; FEN1 flap cleavage, TAMRA/BHQ2 fluorogenic DNA substrate; Potency, µM, hits mostly inhibitors; actives 79% (n = 880); AID 720498; further: potency means the concentration at half of the fitted maximal effect; nearly all actives have a fitted effect of over 60% in size
WRN helicase inh-2: confirmation of human WRN helicase inhibitors; shares compounds with WRN helicase inh-1; WRN helicase DNA unwinding, fluorescence kinetic; Potency, µM (series often up to 57.1 µM), for inactives: at the top dose activity, negative = inhibition, most hits filed as inhibitors; actives 63% (n = 610); further: potency means the concentration at half of the fitted maximal effect; nearly all actives have a fitted effect of over 65% in size
TO DNA binding: counter-screen for WRN helicase inhibitors: DNA binding | shares compounds with WRN helicase inh-1 | thiazole orange DNA binding displacement, fluorescence | Potency, µM (series often up to 57.1 µM), inactives show top-dose activity change, negative = inhibition, usual class: inhibitors | actives 10% (n = 610);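 further: drop in dye fluorescence marks compound binding to DNA; potency means the concentration at half of the fitted maximal effect; on the % scale 0 is the no-effect control and ±100 the full control effect; nearly all actives have a fitted effect of over 60% in size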
BLM helicase inh-2: counter-screen for WRN helicase inhibitors: human BLM helicase inhibition; actives 60% (n = 610); shares compounds with WRN helicase inh-1; Potency, µM (series often up to 57.1 µM), without a hit: at the highest dose activity change, negative = inhibition, usual class: inhibitors; Recombinant BLM helicase DNA unwinding, red fluorescence; AID 720503; further: potency means the concentration at half of the fitted maximal effect; nearly all actives have a fitted effect of over 60% in size
An asterisk follows results filed as active; i = inactive; ? = inconclusive; / = no result given; ! = repeats disagree; [ ] = remark or other dose. Shown are actives, neighbours in structure and some others; about 1.5% of the full set was active somewhere. Unless noted, the call rests on the fitted dose curve; in most records, active means well fitted curve in the direction sought with a large enough effect; inconclusive means small, poorly fitted or top-dose-only effect, or another doubt; inactive means no such curve, though single readings can be large; an effect the other way counts as inactive or inconclusive.

SMILES	RECQ1 inh-1	APE1 inh	PI5P4Ka inh	WRN helicase inh-1	BLM helicase inh-1	FEN1 inh-1	RECQ1 inh conf	WRN helicase inh-2	TO DNA binding	BLM helicase inh-2	others
Cc1ccc(-c2cc(C(=O)N3CCN(c4ccc(F)cc4)CC3)c3ccccc3n2)o1	-25%	?	?	-19%	-13%	6%	/	/	/	/
Cc1cc(/C=C/c2ccccc2)nc2ccccc12	/	/	/	/	/	-17%	/	/	/	/
C[C@](N)(Cc1ccc(O)c(O)c1)C(=O)O	2.2µM*!	1.6µM*!	-67*	/	18µM*!	-7%	1.4µM*!	/	/	/	ADP FP counter=13µM*;FEN1 inh-2=?
Cc1ccn2c(=O)c(C(=O)NC(C)c3ccccc3)c(O)nc2c1 (configuration not stated)	/	/	/	/	0%	3%	/	/	/	/
Oc1ccc(C2CNCCc3c2cc(O)c(O)c3Cl)cc1 (configuration not stated)	22µM*	-4%	5	?	-21%	9%	?	19µM*	-1%	24µM*	ADP FP counter=45µM*
COc1ccc(OC)c(/C(O)=C/C(=O)C(=O)Nc2cc(C)cc(C)c2)c1	-28%	-1%	2	-10%	-11%	?	/	/	/	/	FEN1 inh-2=43*
O=c1[nH]c2ccc(S(=O)(=O)N3CCN(S(=O)(=O)c4c(F)cccc4F)CC3)cc2[nH]c1=O	/	/	/	/	/	/	/	/	/	/	FEN1 inh-2=?
O=C(c1ccncc1)N1CCN(C2CCC(c3ccccc3)CC2)CC1 (configuration not stated)	?	16%	-1	?	2%	13%	/	/	/	/	RECQ1 inh-2=-12%
Cc1csc(N/N=C/c2ccc(O)c([N+](=O)[O-])c2)n1	14µM*	?	-75*	?	?	79µM*	3%[114 µM]	/	/	/	ADP FP counter=?;FEN1 inh-2=67*
NC(=O)c1oc2ccccc2c1NC(=O)c1ccc(F)cc1	-3%	-2%	4	-4%	-1%	-5%	/	/	/	/
COc1ccc(Sc2ccc(/C=C3\C(=O)NN(c4ccccc4)C3=O)o2)cc1	10µM*	-7%	?	?	-21%	-18%	-14%[114 µM]	22µM*	-18%	22µM*
CC1=Nc2ccccc2/C1=C\c1nc(-c2ccc(F)cc2)oc1O	?	9%	/	?	-19%	71µM*	/	19µM*	106%	19µM*	RECQ1 inh-2=?;FEN1 inh-2=24*
COC(=O)c1ccccc1NC(=O)CCS(=O)(=O)c1ccc(Br)cc1	32µM*	?	?	25µM*	2%	?	/	9.6µM*	-8%	2.4µM*	RECQ1 inh-2=?
O=C1c2cccc(O)c2C(=O)c2c(O)cccc21	-1%	2%	/	/	-11%	/	/	/	/	/
Cc1c(N2C(=O)CS/C2=N\N=C\c2ccccc2O)c(=O)n(-c2ccccc2)n1C	i	-7%	/	-9%	-4%	0%	19%	/	/	/	ADP FP counter=-23%
O=C(O)c1ccccc1-c1ccc(/C=C/c2cc(C(F)(F)F)[nH]c(=O)n2)o1	?	0%	?	79µM*	-3%	-32%	/	24µM*	i	-17%	RECQ1 inh-2=79µM*
Cn1nc(C(C)(C)C)cc1N1C(=O)CCC1(C)C(=O)NC1CCCCC1 (configuration not stated)	/	/	7	-1%	/	/	/	/	/	/
O=C(N/N=C/c1ccc(-c2ccc(S(=O)(=O)Nc3ncccn3)cc2)o1)c1cc2ccccc2cc1O	3.5µM*	?	-84*	8.9µM*	?	16µM*	45µM*	6.8µM*	?	15µM*	ADP FP counter=-12%[91.9 µM]
NC(=O)C1CCN(c2nc(-c3cccc([N+](=O)[O-])c3)cs2)CC1	/	-8%	/	/	/	/	/	/	/	/
O=C(Cc1cnn(-c2ccccc2)c1)c1ccc(O)c(O)c1O	3.2µM*	?	-24	11µM*	-10%	25µM*	-2%[114 µM]	/	/	/	ADP FP counter=30%[91.9 µM];FEN1 inh-2=34*
Cc1ccc(-c2noc(-c3nnn(CC(=O)Nc4cc(C)cc(C)c4)c3N)n2)cc1	/	/	/	/	-15%	16%	/	/	/	/
Nn1cnnc1N/N=C\c1ccc(-c2ccccc2[N+](=O)[O-])o1	4.5µM*	7%	-3	-19%	0%	-10%	6%[114 µM]	/	/	/	FEN1 inh-2=?
CS(=O)(=O)c1ccc2c(c1)sc1nc(=O)c(/C=C3/C=CC(=O)C(O)=C3)c(N)n12	16µM*	25µM*	-80*	28µM*	25µM*	13µM*	/	1.9µM*	31%	3µM*	RECQ1 inh-2=7.9µM*;FEN1 inh-2=38*
CCOc1ccc(N=Cc2c(C)[nH]n(-c3nc4ccccc4[nH]3)c2=O)cc1	-2%	1%	-19	?	-27%	?	/	/	/	/	FEN1 inh-2=?
COc1ccc(C(=O)OCC(=O)c2cc(OC)ccc2OC)c(OC)c1	i	9%	0	-14%	-2%	-3%	/	/	/	/
CCN1CCN(Cc2ccc(NC(=O)c3ccc(C)c(NC(=O)N4CCNC4=O)c3)cc2C(F)(F)F)CC1	i	43%	-4	0%	6%	3%	/	/	/	/
O=C1/C(=C/c2ccco2)SC(=S)N1c1cccnc1	8.9µM*	4µM*	-105*	13µM*	32µM*	28µM*	50µM*	22µM*	-22%	8.6µM*	ADP FP counter=50µM*
CC(C)(C)n1ncc2c(=O)n(Cc3ccc(SC(F)(F)F)cc3)cnc21	/	-7%	/	/	/	0%	/	/	/	/
CSC1SCC2C(=O)N(C)C(C(C)C)C(=O)OCC(NC(=O)c3cnc4ccccc4n3)C(=O)NC(C)C(=O)N(C)C1C(=O)N(C)C(C(C)C)C(=O)OCC(NC(=O)c1cnc3ccccc3n1)C(=O)NC(C)C(=O)N2C (configuration not stated)	/	/	?	0.53µM*	/	0.56µM*	/	0.34µM*	?	0.54µM*	FEN1 inh-2=0.6*
